Most compounds without a hit are left out; they make up all but 4.7% or so of the library.
D1 PAM: Potentiators of Human D1 Dopamine Receptor: qHTS. HEK293 TREx D1 cells, calcium flux, dopamine EC20 potentiation. potentiation, % at 10 µM. 0.036% of 360,000 active. D(1A) dopamine receptor (Homo sapiens), P21728; in the data active = potentiation above about 30%; note: 0% is about no effect
Target sequence (P21728 whole entry, looked up): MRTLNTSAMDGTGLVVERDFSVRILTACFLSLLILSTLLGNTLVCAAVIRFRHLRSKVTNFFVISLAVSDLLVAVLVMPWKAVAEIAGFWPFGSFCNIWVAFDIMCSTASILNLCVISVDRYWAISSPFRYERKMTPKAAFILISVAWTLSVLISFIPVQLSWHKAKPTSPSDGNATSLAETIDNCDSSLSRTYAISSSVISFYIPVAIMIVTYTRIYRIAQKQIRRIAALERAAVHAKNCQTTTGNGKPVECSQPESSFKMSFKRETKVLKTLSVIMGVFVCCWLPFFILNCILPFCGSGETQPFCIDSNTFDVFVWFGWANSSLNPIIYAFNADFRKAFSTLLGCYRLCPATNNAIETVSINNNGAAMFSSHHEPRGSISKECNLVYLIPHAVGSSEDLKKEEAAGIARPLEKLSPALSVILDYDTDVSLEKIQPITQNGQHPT
D1 ag: Allosteric Agonists of the Human D1 Dopamine Receptor: qHTS. HEK293 T-REx D1 cells, calcium flux, agonist mode. activation, % at 2 µM. D(1A) dopamine receptor (Homo sapiens), P21728. 1% of 360,000 active; note: 0% is about no effect
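Agonism was scored from calcium flux recorded over 180 s (1 read/s) after pintool compound addition, following a 10-cycle baseline. Cells were inducible force-coupled HEK293 TREx D1, plated overnight at 30 C and loaded with no-wash calcium dye.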
TRHR PAM: qHTS for Small Molecule Agonists and Allosteric Enhancers of Human TRH Receptor: Primary Screen for Enhancers; Thyrotropin-releasing hormone receptor (Homo sapiens), P34981; TRHR cells, fluo-8 calcium fluorescence, EC20 TRH enhancement; enhancement, % at 2 µM; 0.66% of 360,000 active; in the data active = enhancement above about 30%; note: 0% is about no effect
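TRHR-expressing cells loaded with fluo-8 calcium dye were read kinetically (ex 480/em 530) during compound addition, then stimulated with an EC20 of TRH (10 nM final). Enhancement of the Gq-mediated intracellular calcium response was scored.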
TRHR ag: qHTS for Small Molecule Agonists and Allosteric Enhancers of Human TRH Receptor: Primary Screen for Agonists; Thyrotropin-releasing hormone receptor (Homo sapiens), P34981; TRHR cells, calcium flux fluo-8, FDSS agonist mode; activation, % at 2 µM; AID 493084, 2011; 0.18% of 360,000 active; note: 0% is about no effect
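Fluo-8-loaded TRHR cells; 10 s baseline, compound added, kinetic Ca2+ fluorescence read 1/s, agonist mode.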
D1 antag: Antagonist of Human D 1 Dopamine Receptor: qHTS. 3.2% of 360,000 active. HEK293 TREx D1 cells, calcium flux, dopamine EC80; active compounds read low. activity change, negative = inhibition, % at 10 µM. D(1A) dopamine receptor (Homo sapiens), P21728; in the data active = activity change below about -30%; note: % is set by controls: 0 for no effect and ±100 for the full control effect
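Tetracycline-induced HEK293 Trex D1 cells, force-coupled to calcium, dye-loaded; compounds added and read 180 s, then EC80 dopamine added and calcium flux tracked kinetically another 180 s.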
* marks the source's active call; other numbers are inactive results; nt = no result given; ! = not active in a repeat. Cut-off read from the data, not from the text of the source, unless noted: active = activation above about 30%; inactive = the rest.

SMILES	D1 PAM	D1 ag	TRHR PAM	TRHR ag	D1 antag
O=C1C2C(c3ccccc3)C=CC(c3ccccc3)C2C(=O)N1C1CCCCC1 (stereo unspecified)	0.8	2.6	35.3*	-0.4	8.8
O=C(OCc1ccc(Cl)c(Cl)c1)c1ccc[nH]1	-2.5	-0.1	-6.6	1.6	-4.4
Cc1ccc(C)c(NC(=O)CCN2CCN(c3ccccc3F)CC2)c1	-11.3	3.4	9.8	-0.5	-37.6*
COc1ccc(/C=C2\CCCc3c2nc2ccccc2c3C(=O)OCC(=O)c2c(N)n(C)c(=O)n(C)c2=O)cc1	-1.2	-0.7	0.2	0.4	-39.6*
CC(C)(C)NC(=O)C(OC(=O)c1ccco1)c1ccccc1F (stereo unspecified)	-3.0	-0.7	6.5	-0.4	-37.7*
CC(=O)N1C=Cc2c(c(C)c3c([nH]c4ccccc43)c2C)C1	-6.5	57.9*	-0.7	-2.2	10.4
COC1CCCN(Cc2cn(C)nc2-c2ccc(Oc3ccccc3)cc2)C1 (stereo unspecified)	-1.8	2.5	-3.7	0.1	-2.1
CSC1=C(C#N)C(c2ccccc2Cl)C2=C(N1)c1ccccc1C2=O (stereo unspecified)	-7.0	-0.9	8.7	-0.1	-42.2*
COC(=O)c1ccc(OCC(O)CN2CCN(CC(O)COc3ccc(C(=O)OC)cc3)CC2)cc1 (stereo unspecified)	-0.9	12.7	3.7	0.6	-22.2
Cc1ccc([N+](=O)[O-])cc1/C=N/Nc1nnnn1-c1ccccc1	-6.1	0.2	6.8	-0.1	-58.6*
O=C(COCc1ccccc1)N[C@@H](Cc1ccc(O)cc1)C(=O)O	-3.0	-2.6	-0.2	-0.5	-35.6*
COc1ccc(N2CCN(CCCNC(=O)c3ccc4nc(N5CCCCC5)sc4c3)CC2)cc1	-3.6	13.4	-9.1	-0.9	-56.5*
O=C(O)CSc1nnc(-c2cccc(S(=O)(=O)N3CCOCC3)c2)n1-c1cccc(Cl)c1	3.6	2.7	-2.5	0.4	-31.2*
Cc1ccc(-n2c(=S)[nH]c3[nH]ncc3c2=O)cc1	-3.6	3.2	-8.0	0.6	-30.6*
CN(C)CCCNC(=S)NCC(c1ccc(Cl)cc1Cl)c1c[nH]c2ccccc12 (stereo unspecified)	-4.0	60.8*	-1.6	1.8	-40.0*
Cc1nn2c(=O)cc(COC(=O)c3ccc(NC(=O)C4CCCCC4)cc3)nc2s1	-0.8	0.5	2.5	-1.5	-15.2
COc1ccc(CNC(=O)c2[nH]c(C)c(C(C)=O)c2C)cc1	nt	6.5	3.2	0.8	1.7
CC(=O)Nc1cccc(C(=O)N/N=C/c2cccc(C)n2)c1	-3.0	2.8	0.1	0.9	-11.3
COc1cccc(C(=O)NNC2=C(C(=O)C(F)(F)F)CCC2)c1	0.6	3.9	33.2*	0.0	8.4
CCCCN(C)C(=O)c1ccc2c(c1)N(Cc1ccc(F)cc1)C(=O)c1ccccc1S2(=O)=O	-1.2	-0.3	17.6	0.1	-0.5
CC(=O)c1c(C)[nH]c(C(=O)Nc2ccc(F)cc2F)c1C	-3.8	2.0	36.0*	-1.2	-15.0
OC(COc1cccc2ccccc12)CN1CCN(c2cccc(Cl)c2)CC1 (stereo unspecified)	11.1	4.3	6.4	1.8	12.4
Nc1nc(CCl)nc(Nc2ccccc2)n1	4.8	0.8	13.5	0.3	2.7
O=C(NCc1ccccc1F)C1CC(=O)N(c2ccc3c(c2)OCCO3)C1 (stereo unspecified)	4.4	0.9	-3.9	0.2	-2.4
COc1cc(NC(=O)Cn2ccn(Cc3ccccc3OC)c(=O)c2=O)cc(OC)c1	-2.0	1.2	-7.6	-0.5	-17.1
SMILES	D1 PAM	D1 ag	TRHR PAM	TRHR ag	D1 antag
O=c1cc(-c2ccccc2Cl)oc2c(NS(=O)(=O)c3ccccc3C(F)(F)F)ccc(O)c12	-7.0	1.6	-3.3	-0.5	-30.3*
COc1ccc(N(CC(=O)NC2CCCCC2)C(=O)c2ccc(C)s2)c(OC)c1	nt	0.5	-7.6	-0.9	-34.8*
COc1ccc(-c2cc(C(F)(F)F)nc(SCC(=O)Nc3ccc(C(C)=O)cc3)n2)cc1	-4.8	0.6	11.7	0.4	-44.1*
CCOC(=O)c1c(S(=O)(=O)NCC(=O)N2CCN(c3ccccc3OC)CC2)c(C)n(C)c1C	3.0	0.4	-1.5	-0.5	-32.2*!
O=C(Nn1cnnc1)c1cc(-c2ccccn2)nc2ccccc12	-0.4	-0.2	-4.3	0.0	12.6
Cc1ccc(-c2noc(CSc3nnc(Cc4ccccc4)n3-c3cccc(C)c3)n2)cc1	-0.3	23.9	-0.7	2.8	-5.9
CCc1ccc(OC(C)C(=O)Nc2ccc(S(=O)(=O)Nc3nccs3)cc2)cc1 (stereo unspecified)	-2.2	18.3	6.5	4.0	5.4
COc1ccc(-c2cc(-c3cccs3)c(C#N)c(SCC(=O)NCc3ccccc3)n2)cc1	4.3	0.6	3.2	0.1	10.8
CC(=O)N1CCC2(CC1)CC(=O)c1cc(OCC(=O)N3CCOCC3)ccc1O2	-8.5	1.7	4.7	3.1	-38.0*
COc1ccccc1N1CCN(C2CCCCC2NS(=O)(=O)c2ccc(Cl)cc2)CC1 (stereo unspecified)	2.5	0.5	-15.7	46.2*	10.9
CC(C)(C)OC(=O)N1CCC(c2c(C(=O)Nc3ccc4c(c3)OCCO4)cnn2-c2ccc(F)cc2)CC1	-5.6	1.3	-4.6	-1.3	4.6
COc1cccc(OCCCn2cc(/C=C3/C(=N)N4C=C(C)SC4=NC3=O)c3ccccc32)c1	-0.5	34.4*	3.3	8.2	-10.7
c1ccc(CNc2c3c(nc4ncnn24)CCC3)cc1	-3.5	5.9	5.2	-1.4	-52.6*
COc1ccc(-c2nc3sc(CCNC(=O)Cc4ccccc4)c(C)n3n2)cc1	-2.4	6.7	-3.5	-1.2	nt
CN(C)c1ccc(CNC(=O)CCn2c(=O)c3cccn3c3ccc(F)cc32)cc1	-2.1	4.3	5.3	0.2	-30.0*
N#Cc1ccccc1NS(=O)(=O)c1ccc(N2CCCCS2(=O)=O)cc1	0.0	-1.6	0.2	0.0	-6.9
CC1CCCC(C)N1CC(O)COc1c(F)cc(Br)cc1F (stereo unspecified)	-13.8	6.3	2.0	0.0	-52.1*
Cc1ccc(Cn2c(C)c3cnn(CC(=O)O)c(=O)c3c2C)cc1	-2.0	-0.2	3.7	0.7	3.0
COc1ccc(NC(=O)CSc2nc(-c3cccs3)cc(C(F)(F)F)c2C#N)cc1	1.5	13.9	0.2	2.4	-3.0
CCc1ccc2ncc3c(-c4ccc(F)cc4)nn(CC(=O)NCc4ccccc4)c3c2c1	-3.0	1.4	-1.5	0.1	16.4
Cc1ccc(S(=O)(=O)N2CCC(C(=O)NCCc3ccccn3)CC2)cc1	-7.0	1.4	-2.1	-1.2	-57.6*
